# Source: the supplement of paper PMC10849652
# Of roughly 7,900 targets only a part is listed; those with a hit were picked by preference. About 0.6% of all pairs of compound and target were hits. Values without a mark were called inactive.
# Tests used:
# Test in all cases: log2 fold change, soluble protein after heating vs DMSO (PISA); higher = thermal stabilisation; K562 cells, 10 uM, 30 min; active = over 0.2 and 3.5 SD of the protein, either way, in both replicates (recomputed)
# IRAK-1-4 Inhibitor I = compound: C1COCCN1CCN2C3=CC=CC=C3N=C2NC(=O)C4=CC(=CC=C4)[N+](=O)[O-] [IRAK-1-4 Inhibitor I]
# How it was run: (§1)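 K562 cells at 2×10^6 cells/mL were exposed to 10 μM compound for 30 min, then aliquots were heated for 3 min across 48°C-58°C, pooled, and extracted in PBS containing 0.5% NP-40 at 4°C. The supernatant after 21,000xg for 90 min was taken as soluble protein and measured by TMTpro 16plex LC-MS/MS with channel sums equalised. Thermal stability is reported relative to control samples, with values from duplicates. Fold changes are given on a log2 scale.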
# ibrutinib = compound: C=CC(=O)N1CCC[C@@H](n2nc(-c3ccc(Oc4ccccc4)cc3)c3c(N)ncnc32)C1 [ibrutinib]
# How it was run: as §1
# [1] = compound: CC(=O)c1cnc2ccc(-c3cc(Cl)c(O)c(Cl)c3)nc2c1N[C@H]1CC[C@H](CN(C)C)CC1
# How it was run: as §1
# ralimetinib = compound: CC(C)(C)Cn1c(N)nc2ccc(-c3[nH]c(C(C)(C)C)nc3-c3ccc(F)cc3)nc21 [ralimetinib]
# How it was run: as §1
# [2] = compound: CC(C)(O)CC(=O)NCCn1ccc2ncnc(Nc3ccc(Oc4cccc(C(F)(F)F)c4)c(Cl)c3)c21
# How it was run: as §1
# [3] = compound: CC(C)C1=C2N=C(C=C(N2N=C1)NCC3=CC=CC=C3)NCCCCCCN
# How it was run: as §1
# [4] = compound: CC(C)C[C@@H](C=O)NC(=O)[C@H](CC(C)C)NC(=O)[C@H](CC(C)C)NC(=O)OCc1ccccc1
# How it was run: as §1
# pinometostat = compound: CC(C)N(C[C@H]1O[C@@H](n2cnc3c(N)ncnc32)[C@H](O)[C@@H]1O)[C@H]1C[C@@H](CCc2nc3cc(C(C)(C)C)ccc3[nH]2)C1 [pinometostat]
# How it was run: as §1
# [5] = compound: CC1=C(C(CC(=O)N1)C2=CC=C(C=C2)C(F)(F)F)C(=O)NC3=C(C=C4C(=C3)C=NN4)F
# How it was run: as §1
# [6] = compound: CC1=C(C2=C(C=C1)C(=O)C3=CC=CC=C3N2CCCN)C
# How it was run: as §1
# [7] = compound: CC1=C(C=C(C=C1)NC(=O)C2=CC(=CC=C2)C(C)(C)C#N)NC3=CC4=C(C=C3)N=CN(C4=O)C
# How it was run: as §1
# [8] = compound: CC1=C(C=C(C=C1)NC(=O)C2=CC(=CC=C2)N(C)C)NC(=O)C3=CC=C(C=C3)O
# How it was run: as §1
# [9] = compound: CC1=CC=C(C=C1)SC2=C3C=C(SC3=CN=C2)C(=O)N
# How it was run: as §1
# [10] = compound: CC1=NC(=CC=C1)C2=C(N=C(N2)C(C)(C)C)C3=CC4=NC=CN=C4C=C3
# How it was run: as §1
# Nexturastat A = compound: CCCCN(Cc1ccc(C(=O)NO)cc1)C(=O)Nc1ccccc1 [Nexturastat A]
# How it was run: as §1
# vemurafenib = compound: CCCS(=O)(=O)Nc1ccc(F)c(C(=O)c2c[nH]c3ncc(-c4ccc(Cl)cc4)cc23)c1F [vemurafenib]
# How it was run: as §1
# [11] = compound: CCCS(=O)(=O)Nc1ccc(F)c(C(=O)c2c[nH]c3ncc(Cl)cc23)c1F
# How it was run: as §1
# [12] = compound: CCCc1cc(C)[nH]c(=O)c1CNC(=O)c1cc(-c2ccnc(N3CCN(C)CC3)c2)cc2c1cnn2C(C)C
# How it was run: as §1
# givinostat = compound: CCN(CC)Cc1ccc2cc(COC(=O)Nc3ccc(C(=O)NO)cc3)ccc2c1 [givinostat]
# How it was run: as §1
# barasertib = compound: CCN(CCCOc1ccc2c(Nc3cc(CC(=O)Nc4cccc(F)c4)[nH]n3)ncnc2c1)CCOP(=O)(O)O [barasertib]
# How it was run: as §1
# UniProt Q8NEB9, sequence (Q8NEB9 whole entry, looked up): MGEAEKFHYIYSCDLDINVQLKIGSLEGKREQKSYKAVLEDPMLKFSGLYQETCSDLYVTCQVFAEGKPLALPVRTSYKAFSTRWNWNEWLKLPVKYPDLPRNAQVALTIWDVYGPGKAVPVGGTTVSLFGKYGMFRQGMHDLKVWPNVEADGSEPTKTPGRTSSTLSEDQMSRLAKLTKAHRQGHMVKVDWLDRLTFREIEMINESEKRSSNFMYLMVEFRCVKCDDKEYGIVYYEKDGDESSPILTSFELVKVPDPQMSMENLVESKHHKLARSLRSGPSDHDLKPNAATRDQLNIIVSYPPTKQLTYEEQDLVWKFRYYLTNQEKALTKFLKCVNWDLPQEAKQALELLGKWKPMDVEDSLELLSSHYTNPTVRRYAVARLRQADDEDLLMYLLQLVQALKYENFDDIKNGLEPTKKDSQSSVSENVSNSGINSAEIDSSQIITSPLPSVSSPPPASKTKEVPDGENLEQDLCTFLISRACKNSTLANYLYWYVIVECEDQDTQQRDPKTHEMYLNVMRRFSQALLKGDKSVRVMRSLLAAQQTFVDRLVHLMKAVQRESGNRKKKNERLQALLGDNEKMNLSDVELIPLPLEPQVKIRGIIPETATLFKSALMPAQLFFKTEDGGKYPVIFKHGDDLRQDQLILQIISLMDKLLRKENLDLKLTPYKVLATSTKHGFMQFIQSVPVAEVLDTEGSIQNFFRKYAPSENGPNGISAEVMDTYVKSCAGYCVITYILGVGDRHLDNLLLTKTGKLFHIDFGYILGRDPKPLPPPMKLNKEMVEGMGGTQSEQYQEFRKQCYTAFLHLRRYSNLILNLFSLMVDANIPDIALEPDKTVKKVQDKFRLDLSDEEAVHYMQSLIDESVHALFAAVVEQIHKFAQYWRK
# UniProt Q9NR22, sequence (Q9NR22 whole entry, looked up): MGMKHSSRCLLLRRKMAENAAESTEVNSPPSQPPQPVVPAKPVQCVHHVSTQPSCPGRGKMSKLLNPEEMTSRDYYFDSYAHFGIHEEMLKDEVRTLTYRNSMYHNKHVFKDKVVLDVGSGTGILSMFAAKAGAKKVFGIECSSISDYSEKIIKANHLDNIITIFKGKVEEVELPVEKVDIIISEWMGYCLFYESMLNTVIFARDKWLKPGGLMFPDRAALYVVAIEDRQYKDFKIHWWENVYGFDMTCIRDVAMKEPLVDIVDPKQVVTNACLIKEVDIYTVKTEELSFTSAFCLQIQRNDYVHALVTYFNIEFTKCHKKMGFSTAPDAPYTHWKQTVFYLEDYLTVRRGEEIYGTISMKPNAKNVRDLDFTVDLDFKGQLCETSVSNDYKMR
# UniProt O15530, sequence (O15530 whole entry, looked up): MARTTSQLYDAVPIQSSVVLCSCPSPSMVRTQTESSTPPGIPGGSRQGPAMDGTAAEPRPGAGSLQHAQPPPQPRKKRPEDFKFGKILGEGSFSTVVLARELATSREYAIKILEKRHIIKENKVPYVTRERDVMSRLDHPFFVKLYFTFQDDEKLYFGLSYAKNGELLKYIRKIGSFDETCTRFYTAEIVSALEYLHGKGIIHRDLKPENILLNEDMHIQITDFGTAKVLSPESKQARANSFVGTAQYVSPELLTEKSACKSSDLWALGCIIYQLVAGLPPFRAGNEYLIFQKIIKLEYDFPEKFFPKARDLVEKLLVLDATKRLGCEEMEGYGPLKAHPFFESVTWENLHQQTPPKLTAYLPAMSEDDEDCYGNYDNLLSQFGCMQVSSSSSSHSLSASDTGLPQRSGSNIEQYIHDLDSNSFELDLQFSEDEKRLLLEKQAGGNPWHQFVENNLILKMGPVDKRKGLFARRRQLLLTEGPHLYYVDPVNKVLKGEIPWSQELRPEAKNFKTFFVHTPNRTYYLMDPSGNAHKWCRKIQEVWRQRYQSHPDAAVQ
# UniProt O96013, sequence (O96013 whole entry, looked up): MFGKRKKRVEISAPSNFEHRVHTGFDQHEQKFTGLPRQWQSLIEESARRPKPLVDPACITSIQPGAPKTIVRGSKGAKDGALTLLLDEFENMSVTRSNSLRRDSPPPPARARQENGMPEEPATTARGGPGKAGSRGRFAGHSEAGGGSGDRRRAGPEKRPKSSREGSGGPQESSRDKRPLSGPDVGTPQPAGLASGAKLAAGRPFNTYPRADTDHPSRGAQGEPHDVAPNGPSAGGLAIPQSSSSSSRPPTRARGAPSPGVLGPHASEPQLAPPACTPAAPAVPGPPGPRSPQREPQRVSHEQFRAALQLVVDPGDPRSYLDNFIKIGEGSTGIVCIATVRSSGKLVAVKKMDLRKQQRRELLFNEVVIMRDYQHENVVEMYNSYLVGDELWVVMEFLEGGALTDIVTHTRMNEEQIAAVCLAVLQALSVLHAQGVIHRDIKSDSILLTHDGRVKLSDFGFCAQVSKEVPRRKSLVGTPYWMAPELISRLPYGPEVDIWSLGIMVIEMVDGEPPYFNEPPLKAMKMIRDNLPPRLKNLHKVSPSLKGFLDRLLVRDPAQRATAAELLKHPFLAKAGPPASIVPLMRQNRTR
# UniProt Q15257, sequence (Q15257 whole entry, looked up): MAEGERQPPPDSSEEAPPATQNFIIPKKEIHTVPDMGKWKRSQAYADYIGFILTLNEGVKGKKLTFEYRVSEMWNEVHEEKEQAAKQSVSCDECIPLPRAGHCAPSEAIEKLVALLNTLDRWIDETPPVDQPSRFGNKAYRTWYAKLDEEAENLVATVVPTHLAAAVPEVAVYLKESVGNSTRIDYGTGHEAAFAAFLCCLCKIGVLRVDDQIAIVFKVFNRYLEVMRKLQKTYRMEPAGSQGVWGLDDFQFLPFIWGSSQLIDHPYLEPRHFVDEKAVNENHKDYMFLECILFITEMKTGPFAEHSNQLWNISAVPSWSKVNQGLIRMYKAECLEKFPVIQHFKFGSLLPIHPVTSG
# UniProt P49642, sequence (P49642 whole entry, looked up): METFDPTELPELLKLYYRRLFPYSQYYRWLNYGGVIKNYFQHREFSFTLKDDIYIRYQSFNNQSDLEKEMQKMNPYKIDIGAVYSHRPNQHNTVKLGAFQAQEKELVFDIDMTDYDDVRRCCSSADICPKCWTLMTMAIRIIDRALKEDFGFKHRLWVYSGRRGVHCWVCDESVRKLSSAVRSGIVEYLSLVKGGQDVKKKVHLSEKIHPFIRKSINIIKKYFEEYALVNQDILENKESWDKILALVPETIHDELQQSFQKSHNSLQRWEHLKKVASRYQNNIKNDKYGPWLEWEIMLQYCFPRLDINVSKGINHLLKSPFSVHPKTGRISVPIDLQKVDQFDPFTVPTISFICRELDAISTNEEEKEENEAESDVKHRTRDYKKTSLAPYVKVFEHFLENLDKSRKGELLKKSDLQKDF
Target,log2 fold change (IRAK-1-4 Inhibitor I),log2 fold change (ibrutinib),log2 fold change [1],log2 fold change (ralimetinib),log2 fold change [2],log2 fold change [3],log2 fold change [4],log2 fold change (pinometostat),log2 fold change [5],log2 fold change [6],log2 fold change [7],log2 fold change [8],log2 fold change [9],log2 fold change [10],log2 fold change (Nexturastat A),log2 fold change (vemurafenib),log2 fold change [11],log2 fold change [12],log2 fold change (givinostat),log2 fold change (barasertib)
POLR2I (UniProt P36954),0.045,0.136,0.425 (active),-0.079,0.035,0.389,0.03,-0.024,0,0.324,-0.063,-0.011,-0.015,0.001,0.055,-0.086,-0.081,-0.057,-0.151,0.085
PTPA (UniProt Q15257),0.016,-0.027,-0.003,-0.02,-0.022,-0.01,-0.028,-0.044,0.016,-0.011,0.001,-0.01,0.004,0.014,-0.006,0.044,-0.017,-0.046,-0.005,-0.007
PTDSS1 (UniProt P48651),-0.146,0.118,0.021,0.029,-0.023,-0.585 (active),0.061,0.212,0.093,0.035,0.005,-0.006,0.08,-0.01,0.192,-0.055,0.019,-0.007,0.072,0.03
PRMT8 (UniProt Q9NR22),0.045,-0.004,-0.012,0.098,-0.014,0.001,-0.073,0.026,-0.027,0.101,0.285,-0.033,0.097,0.016,-0.125,0.028,0.156,-0.009,-0.043,0.031
PDPK1 (UniProt O15530),0.019,-0.043,-0.346 (active),-0.067,-0.087,-0.134,0.015,0.001,0.035,0.027,-0.026,-0.055,0.019,-0.007,-0.12,0.03,0.003,-0.018,0.032,0.035
PIK3C3 (UniProt Q8NEB9),-0.012,-0.005,0.058,0.082,0.002,-0.003,0.035,0.14,-0.021,0.013,0.003,0.015,-0.046,-0.085,0.54 (active),-0.001,0.02,-0.051,0.088,-0.015
PRIM1 (UniProt P49642),-0.066,-0.035,0.007,0.048,-0.079,-0.319 (active),0.046,0.114,0.026,-0.006,0.02,-0.083,0.061,-0.004,0.162,0.042,0.1,0.074,0.031,0.056
PAK4 (UniProt O96013),0.038,-0.032,0.173,-0.084,0,0.015,0.07,0.016,-0.052,0.049,-0.154,0.06,-0.017,-0.017,-0.027,-0.035,-0.026,-0.141,-0.01,0.027
